From PubChem
Hits are enriched below; roughly 3.2% of the tested compounds scored in any of these assays.
Rtt109 Vps75: blocks Candida albicans Rtt109/Vps75 acetyltransferase activity. purified Rtt109/Vps75, ThioGlo CoA-SH fluorescence, 4 h. AID 540336. hit rate 0.16% among 330,000. inhibition, % at 34.9 µM. Q5AAJ8;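 active = inhibition of at least 50% in every replicate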
Target sequence (Q5AAJ8 whole entry, looked up): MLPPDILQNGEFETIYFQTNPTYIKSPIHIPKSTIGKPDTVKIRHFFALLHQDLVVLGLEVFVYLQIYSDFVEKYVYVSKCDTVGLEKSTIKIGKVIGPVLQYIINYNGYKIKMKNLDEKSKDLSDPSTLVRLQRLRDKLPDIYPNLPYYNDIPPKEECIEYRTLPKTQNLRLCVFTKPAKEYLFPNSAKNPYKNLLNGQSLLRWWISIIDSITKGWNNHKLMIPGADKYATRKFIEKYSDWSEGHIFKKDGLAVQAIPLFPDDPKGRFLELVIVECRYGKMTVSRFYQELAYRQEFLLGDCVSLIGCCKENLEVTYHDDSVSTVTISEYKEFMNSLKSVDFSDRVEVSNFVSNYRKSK
CDK5 inh: blocks human CDK5/p35 kinase activity. hit rate 0.01% among 330,000. Q00535+Q15078. inhibition, % at 10 µM. Recombinant CDK5/p35, ADP-Glo luminescence, 60 min. AID 488839;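 active = highest replicate inhibition of at least 50% and at least 75% of replicates reaching 50%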
SMARCA2 activ: activators of SMARCA2 function | AID 652017 | activation, % at 9.1 µM | hit rate 1% among 370,000 | MG213 cells, MMTV-luciferase reporter, dexamethasone, overnight; in the data active = activation above about 7.8%
dFosB activator: mouse delta FosB homodimer activation; P13346; activation, % at 25 µM; purified delta FosB, TAMRA-CDK5 oligo fluorescence polarization; percent of positive-control signal above neutral wells; AID 493131; hit rate 0.99% among 340,000;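 active = mean activation above about 17%, with every replicate also reaching it, limit read from the data, passing the limit was not always enough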
esBAF inh: inhibitors of esBAF chromatin remodeling in mouse ES cells | Bmi1-luciferase knock-in reporter, 24 h; 100% = twice the neutral-well signal | reporter increase, % at 12.5 µM | hit rate 2% among 350,000; in the data active = activation above about 40%;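 note: a rise in the Bmi1 reporter signal indicates esBAF inhibition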
DYRK1A inh: Dyrk1A (rat) kinase inhibition | ADP-Glo luminescence, NFATc1 peptide | inhibition, % at 12.5 µM | hit rate 0.43% among 310,000 | AID 504441; in the data active = inhibition above about 50%
SMARCA2 conf: SMARCA2 activation, confirmation screen | shares compounds with SMARCA2 activ | MG213 cells, MMTV-luciferase with dexamethasone, luminescence, overnight; MG213 cells expressing E1A, Rb sequestered; DMSO wells 0%, reference activator 100% | activation, % at 9.1 µM | hit rate 30% among 3,500 | AID 652260;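 active = activation above its plate's cutoff, the mean activation of tested wells plus 3 SD, cut at about 7.9% in these data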
VP16 Luc act: counter-screen for SMARCA2 activators: GAL4-VP16 luciferase reporter activation; shares compounds with SMARCA2 activ; HEK293 GAL4-VP16 pG5luc reporter, luciferase luminescence; scaled: DMSO wells 0%, SAHA wells 100%; activation, % at 9.1 µM; hit rate 41% among 3,500; AID 686939;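 active = activation above the solvent-only control well mean plus 3 SD, averaged across control plates, cut at about 5.2% in these data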
Numbers stand for hits; 0 = inactive; - = not tested or not shown; ! = a repeat was not active.

SMILES	Rtt109 Vps75	CDK5 inh	SMARCA2 activ	dFosB activator	esBAF inh	DYRK1A inh	SMARCA2 conf	VP16 Luc act
COc1ccc(NS(=O)(=O)c2cccc(C(=O)NNC(=O)CNC(=O)c3ccccc3F)c2)cc1	0	0	8.2	0	0	0	0	0
C[C@H](CO)N1C[C@H](C)[C@@H](CN(C)C(=O)Nc2ccc(C(F)(F)F)cc2)Oc2ccc(NS(=O)(=O)c3ccc(Cl)cc3)cc2CC1=O	-	-	-	-	0	-	-	-
CCOC(=O)c1cc2sccc2n1CC(=O)C(C)(C)C	0	0	10	0	-	0	0	0
Cc1nn(Cc2c(Cl)cccc2Cl)c(C)c1NC(=O)CCCn1nc([N+](=O)[O-])c(Cl)c1C	0	0	0	0	-	0	-	-
Cc1ccc(NC(=O)CCC(=O)c2ccc(F)cc2)cc1Cl	0	0	0	0	0	0	-	-
CC(=Nc1ccccc1)C1=C(O)CSC1=O	0	0	8.6	0	46.0	0	0	0
COc1ccc2nc(N(CCN(C)C)C(=O)c3ccc4ncsc4c3)sc2c1	-	-	10	-	81	-	13	9.4
CCc1cccc2c(C(=O)COC(=O)c3c(C)noc3C)c[nH]c12	0	0	8.6	0	0	0	0	0
O=C(CSc1nnc(-c2cccnc2)o1)Nc1nccs1	0	0	9.1	0	0	0	0	0
C[C@H](CO)N1C[C@H](C)[C@H](CN(C)S(=O)(=O)c2ccc3c(c2)OCCCO3)OCc2cn(nn2)CCCC1=O	-	-	-	-	0	-	-	-
Cc1cc(C)nc(NS(=O)(=O)c2ccc(N=Cc3c(C)[nH]n(-c4ccccc4)c3=O)cc2)n1	0	0	0	0	-	0	-	-
COc1cccc(C2(c3cccc(OC)c3)CC2C(=O)Nc2cccc3ccccc23)c1 (configuration not stated)	0	0	9.6	0	0	0	0	0
O=C(C[C@@H]1CC[C@H](NS(=O)(=O)c2ccccc2)[C@H](CO)O1)NCCN1CCCCC1	-	-	-	-	0	-	-	-
CCNC(=O)COc1ccc(-c2ccccc2)cc1	0	0	0	0	0	0	-	-
COc1cc2c3nnc(-c4ccccc4)c-3cn(Cc3ccccc3F)c2cc1OC	-	-	9.9	-	-	-	17.6	0
CC(C)NC(=O)Nc1ccc2c(c1)CC(=O)N([C@H](C)CO)C[C@@H](C)[C@H](CN(C)CC1CCCCC1)O2	-	-	-	-	0	-	-	-
C[C@@H]1CCCCO[C@@H](CN(C)S(=O)(=O)c2ccc(Cl)cc2)[C@@H](C)CN([C@@H](C)CO)C(=O)c2cc(NC(=O)c3ccncc3)ccc2O1	-	-	-	-	0	-	-	-
CCN(C(=O)COC(=O)c1c(-c2ccccc2)noc1C)C1CCS(=O)(=O)C1 (configuration not stated)	0	0	8.6	0	0	0	0	0
COc1cccc(N(CC(=O)N2CCN(C)CC2)S(=O)(=O)c2ccccc2)c1	0	0	8.6	0	0	-	0	0
NNc1nc2c(-c3ccc(F)cc3)nnn2c2ccccc12	0	0	0	0	0	0	-	-
Cc1ccc(C(=O)N/N=C2\CC3CC=CC23)c(C)c1 (configuration not stated)	0	0	8.1	0	-	0	0	0
Cc1nc2cc(NC(=O)N3c4ccccc4CC3C)ccc2o1 (configuration not stated)	0	0	9.6	0	0	0	14	13
COc1ccc(OCCN2CCC(C(=O)NC(c3ccc(F)cc3)c3ccc4ccccc4n3)CC2)cc1 (configuration not stated)	-	-	9.6	-	0	-	0	0
Cc1ccc(C)c(OCC(=O)O/N=C(\N)c2ccccn2)c1	0	0	9.2	0	72	0	0	8.2
O=C1[C@@H]2Cc3c([nH]c4ccccc34)C(c3ccccc3)N2C(=O)CN1C1CCN(Cc2ccccc2)CC1 (some centres not stated)	0	0	0	0	0	0	-	-
SMILES	Rtt109 Vps75	CDK5 inh	SMARCA2 activ	dFosB activator	esBAF inh	DYRK1A inh	SMARCA2 conf	VP16 Luc act
CCc1nc2ccccc2[nH]1	0	0	0	0	0	0	-	-
CO[C@@H]1CN(C)C(=O)c2ccc(NC(=O)NC(C)C)cc2OC[C@@H](C)N(C)C[C@@H]1C	-	-	-	-	0	-	-	-
COc1cccc(CNC(=O)C[C@@H]2CC[C@H]3[C@@H](COc4ccc(NC(C)=O)cc4C(=O)N3C)O2)c1	-	-	-	-	0	-	-	-
CCOC(=O)c1sc(=NC(=O)c2cccc(C)c2)n(C)c1C	0	0	13	0	-	0	0	5.9
CCOC(=O)c1cn2nc(Oc3ccc(C)cc3)ccc2n1	0	0	15	0	-	0	0	0
C[C@@H]1CN([C@@H](C)CO)C(=O)c2cccc(NS(=O)(=O)c3ccc(Cl)cc3)c2O[C@@H]1CN(C)Cc1ccc(C(F)(F)F)cc1	-	-	-	-	0	-	-	-
Cc1nn(C)c(C(=O)N/N=C/c2ccc(Br)cc2)c1Cl	0	0	0	0	0	0	-	-
COc1cccc(NC(=O)N(C)C[C@@H]2OCc3ccccc3-c3c(n(C)c4ccccc34)C(=O)N([C@@H](C)CO)C[C@@H]2C)c1	-	-	-	-	0	-	-	-
O=C(/C=C\c1ccc(-c2ccccc2)o1)c1ccccc1	0	0	8.2	0	-	0	16	8.1
Cc1ccc2nc(Cl)c3cc(C(=O)NCCCN4CCCC4)sc3c2c1	0	0	14.3	0	0	0	10.3	0
CN1C(=O)c2cc(NS(C)(=O)=O)ccc2OC[C@@H]2O[C@H](CC(=O)NC3CCCCC3)CC[C@H]21	-	-	-	-	0	-	-	-
C[C@@H](NC(=O)C[C@@H]1C[C@@H]2c3cc(NC(=O)CN(C)C)ccc3O[C@@H]2[C@H](CO)O1)c1ccccc1	-	-	-	-	0	-	-	-
CCCNC(=O)N1C[C@@H]2[C@H](c3ccccc31)[C@H](CO)N2C(=O)c1ccncc1	-	-	-	-	0	-	-	-
CCn1c(C)nc2cc(C(=O)NNS(=O)(=O)c3c(C)c(C)cc(C)c3C)ccc21	0	0	12	0	0	0	0	0
C[C@@H]1CCCCO[C@@H](CN(C)C(=O)Nc2ccc3c(c2)OCO3)[C@H](C)CN([C@@H](C)CO)C(=O)c2cc(NC(=O)Nc3ccccc3)ccc2O1	-	-	-	-	0	-	-	-
COCCn1c(C)cc(C(=O)COC(=O)c2ccc([N+](=O)[O-])o2)c1C	0	0	0	0	0	0	-	-
CC=Cc1ccc2n(c1=O)C[C@H]1[C@H](CO)[C@@H](C(=O)NCC(F)(F)F)N(CC3CC3)[C@@H]21 (mixture of isomers)	-	-	-	-	0	-	-	-
Cc1ccc(/C=C(\C#N)c2nc3ccccc3[nH]2)s1	0	0	10	0	98	-	19	11
COc1ccc(CC(=O)O/N=C(\N)c2ccccn2)cc1	0	0	8.0	0	-	0	0	6.4
